Data on 57 molecules can be found in PubChem BioAssay AID1963576 (National Center for Advancing Translational Sciences (NCATS), 2024).

The whole screen tested about 46,000 compounds, of which about 60 (0.1%) were called active. Where a call stands in place of a potency, no number is given. About 3% were inconclusive and are not listed. The call rests on the fitted dose curve; in most records, active means well fitted inhibition curve with a large enough effect; inconclusive means small, poorly fitted or top-dose-only effect; inactive means no such curve, though single readings can be large or run the other way. This excerpt belongs to a sample that is enriched for actives.
Potency means the concentration at half of the fitted maximal effect.

The nature of the test: Primary qHTS assay for Inhibitors of ovarian cancer metastasis using an organotypic tumor microenvironment (TME) model. Further: nearly all actives have a fitted effect of over 65% in size.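 On potency: count of GFP cancer cells still attached after washing and fixation.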 As to conditions: SKOV3ip1-GFP adhesion/invasion on 3D omental model, fluorescence; series mostly up to 45.8 µM. An excerpt: PI: Ernst Lengyel MD., Ph.D. Department of Obstetrics and Gynecology, Section of Gynecologic Oncology University of Chicago Medicine, Chicago, Illinois. The tumor microenvironment (TME) is a key determinant of metastatic efficiency. We performed a quantitative high-throughput screen (qHTS) of diverse medicinal chemistry tractable scaffolds (44,420 compounds) and pharmacologically active small molecules (386 compounds) using a layered organotypic, robust assay representing the ovarian cancer metastatic TME. This 3D model contains primary human mesothelial cells, fibroblasts, and extracellular matrix, to which fluorescently labeled ovarian cancer cells are added. Initially, 100 compounds inhibiting ovarian cancer adhesion/invasion to the 3D model in a dose-dependent manner were identified. Of those, eight compounds were confirmed active in five high-grade serous ovarian cancer cell lines and were further validated in secondary in vitro and in vivo biological assays. […] Specifically, NCGC00117362 and PP-121 inhibited ovarian cancer adhesion, invasion, and proliferation, whereas milciclib inhibited ovarian cancer invasion and proliferation. […] To evaluate the clinical potential of NCGC00117362, structure - activity relationship studies were performed. […] The three compounds identified have promise as therapeutics for prevention and treatment of ovarian cancer metastasis.
PROTOCOL TABLE (as described by Inglese J, Shamu CE and Guy RK. 2007) SEQUENCE No. (e.g., 1, 2, 3, etc.); […] (e.g., Cells, Incubation, Reagent, etc.); VALUE; DESCRIPTION. 1; Cells; 4 uL; primary human omental fibroblast, black, clear bottom, low base, 1536-well Aurora assay plate. 2; Incubation; 48 hr; 37C. 3; Cells; 3 uL; 1,200 SKOV3ip1-GFP cells. 4; Compounds; 23nL; acoustic dispenser. 5; Incubation; 2 hr; room temperature. 6; Incubation; 16 hr; 37C. 7; Wash; 5 uL; 1x PBS. 8; Fixing; 5 uL; 4% paraformaldehyde (PFA). 9; Incubation; 15 min; room temperature 10; Wash, 5 uL; 1x PBS. 11; Detection; Fluorescence, excitation filter 488 nm, emission filter 509 nm. NOTES (numbers refer to Sequence numbers above) 1. For the 1,536-well format, 40 primary human omental fibroblasts and 400 mesothelial cells were seeded with 0.02 µg fibronectin and 0.02 µg collagen type I in 4 µL of growth media (2.3 mm2; Supplementary Fig. S1A). 2. Assay plates were incubated for 48 hours at 37 C. 3. After incubation, 1,200 SKOV3ip1-GFP were seeded in 3 µL of serum-free media (growth media minus FBS) on top of primary human omental cells. 4. Compounds or controls were added to each well immediately after the addition of the cancer cells. Compounds were screened in four doses (0.36-46 µmol/L), and the plates contained the positive control (Tomatine) in eight doses (0.035-75 µmol/L) and DMSO (equal volume controls) 5 - 6. The plates were incubated at room temperature for 2 hours and then at 37 degrees C for 16 hours. 7 - 10. Following incubation, the media were aspirated and each well washed with PBS (5 µL) and then fixed with 4% paraformaldehyde (PFA; 5 µL). After 15 minutes, the PFA solution was aspirated, PBS (5 µL) was added. 11. The number of GFP-labeled cells analyzed using a fluorescent cytometer TTP LabTech Acumen eX3 using 488 nm excitation filter and 509 nm emission filter. Data was normalized to the DMSO treated for negative and Tomatine treated wells for positive control. REFERENCES: Inglese J, Shamu CE and Guy RK, Reporting data from high throughput screening of small molecule libraries, Nature Chemical Biology, 2007, 3(8): 438-441. doi.org/10.1038/nchembio0807-438. Yasgar A, Shinn P, Jadhav A, Auld DS, Michael S, Zheng W, Austin CP, Inglese J and Simeonov A, Compound Management for Quantitative High-Throughput Screening. J. Assoc. Lab. Auto., 2008, 13: 79-89. doi: 10.1016/j.jala.2007.12.004.
With `CCC(C(=O)Nc1cc(OC)ccc1OC)n1c(=O)c(C(F)(F)F)nc2ccccc21` (configuration not stated), the Potency entry is “inactive”. Regarding `Cc1ccc2c(c1)N(C(=O)Nc1ccc(Br)cc1F)CCO2`, the Potency result is “inactive”. For the molecule `COc1cc2ccccc2cc1C(=O)Nc1cccc(-c2nc3ccccc3o2)c1`, the Potency result is “inactive”.

Take `Cc1ccc2nc(N3CCN(c4cccc(Cl)c4)CC3)c3nnnn3c2c1`: the Potency result was “inactive”. As for `N#Cc1nc(/C=C/c2ccc(F)cc2)oc1NCc1ccc(F)cc1`, the Potency result is “inactive”.

Take `CCSc1ncc(Cl)c(C(=O)Nc2cc(C)ccc2C)n1`: the Potency result is “inactive”. Turning to `COc1cc(C(=O)N2CCC(c3ccncc3)CC2)cc(OC)c1OC`, the Potency result is “inactive”. On to `Cc1cccc(OCCCC(=O)Nc2sc3c(c2C(N)=O)CCC(C)C3)c1` (configuration not stated), for which the Potency result was “inactive”. Regarding `CC(C)Cn1c(=O)c2ccccc2n2c(CCC(=O)N3CCN(c4cccc(Cl)c4)CC3)nnc12`, the Potency result is “inactive”.

Take `Cc1cccc(NC(=O)c2nnn(CC(=O)Nc3ccc(C(C)C)cc3)c2N)c1C`: the Potency result was “inactive”. As to `COc1ccc(Cn2ccc3nc(C)c(C(=O)Nc4ccc(C)c(F)c4)cc3c2=O)cc1`, the Potency result was “inactive”. With `Cc1nn(Cc2ccc(F)cc2)c(C)c1NC(=O)c1cc(CC(C)C)on1`, the Potency result was “inactive”. The value for `COc1ccc(NC(=O)c2cnc(Nc3ccc(C)c(Cl)c3)c3ccccc23)cc1OC` was “inactive”. For the molecule `CSc1ncc(Cl)c(C(=O)Nc2ccc(S(=O)(=O)N3CCCC(C)C3)cc2)n1` (configuration not stated), the Potency entry was “inactive”. `CCOc1ccccc1N(C)C(=O)c1cc2c(s1)-c1ccccc1OC2`: the Potency entry was “inactive”. The value for `CCOc1ccc(NC(=O)c2cc3c(=O)n(Cc4cccs4)ccc3nc2C)cc1` was “inactive”; that for `CCCOc1ccc(NC(=O)CC2C(=O)N(c3ccccc3)C(=O)N2Cc2ccco2)cc1` (configuration not stated) was “inactive”. In the case of `CCOC(=O)c1nc(Nc2ccc(C(=O)OC)cc2)c2ccccc2n1` it was “inactive”.

Regarding `Cc1ccc(S(=O)(=O)N2CCC(C(=O)Nc3cc(C)ccc3C)CC2)cc1`, the Potency entry is “inactive”. In the case of `Cc1cc(O)c(C(c2ccccc2)N2CCN(c3ccccc3F)CC2)c(=O)n1Cc1ccco1` (configuration not stated), the Potency result is “inactive”.

In the case of `C[C@]12CCC3=C4CCC(=O)C=C4CC[C@@H]3[C@H]1CC[C@@]2(O)CC#N`, the Potency entry is “inactive”. In the case of `Cc1ccc(-c2cc(N)n(Cc3cccc(Cl)c3)n2)cc1`, the Potency entry was “inactive”. The value for `CC1CCCCN1CC(=O)N1CCCc2c1c(=O)oc1ccc(OCc3ccccc3)cc21` (configuration not stated) was “inactive”; that for `Cc1ccc(C)c(CNC(=O)c2cc3ccccn3n2)c1` was “inactive”. As for `Cc1ccc(-c2nn3c(=O)cc(CN4CCN(C(=O)Nc5cccc(C(F)(F)F)c5)CC4)nc3s2)cc1`, the Potency entry was “inactive”. The value for `CCOC(=O)CN1C(C(=O)c2ccccc2)=C(OC(=O)C(C)(C)C)c2ccccc2S1(=O)=O` was “inactive”; that for `CN1CCN(c2oc(-c3ccc(COc4ccc(Cl)cc4)o3)nc2C#N)CC1` was “inactive”; that for `Cc1ccc2nc(NC(=O)c3nc(SCc4ccccc4F)ncc3Cl)sc2c1` was “inactive”. For the molecule `CCCCS(=O)(=O)c1oc(-c2cccs2)nc1S(=O)(=O)c1ccccc1`, the Potency was 2.51 µM (active). The value for `COc1cc(NC(=O)c2nn(-c3ccc(C)cc3)c(=O)c3c2c2ccccc2n3C)cc(OC)c1OC` was “inactive”.

Consider `Cc1ccc(NC(=O)Cn2cnc3nc4c(cc3c2=O)CCCC4)cc1Cl`, for which the Potency result is “inactive”. In the case of `CCC(=O)N1CCc2cc(Br)cc(S(=O)(=O)Nc3ccc(C)cc3C)c21` it was “inactive”; in that of `CCOC(=O)C1CCCN(S(=O)(=O)c2cc(-c3cc(C)no3)ccc2OC)C1` (configuration not stated), “inactive”. For `COc1cc(Cl)cn2c(-c3cccc(NC4CNC4)n3)cnc12`, the Potency entry is “inactive”. Take `Cc1cc(C)c2oc(C(=O)Nc3c(C(=O)Nc4ccccc4)oc4ccccc34)cc(=O)c2c1`: the Potency entry is “inactive”. Turning to `O=S(=O)(NCCS(=O)(=O)N1CCN(c2ccccc2)CC1)c1ccc(Cl)cc1`, the Potency result is “inactive”. Regarding `COc1ccc(CCNC(=O)C(=O)NCC(c2ccco2)S(=O)(=O)c2cccs2)cc1OC` (configuration not stated), the Potency result was “inactive”. On to `Cc1cccc(NC(=O)c2cc3c(C)nn(-c4ccccc4)c3s2)c1`, for which the Potency result is “inactive”.

For the molecule `COc1cccc(Nc2nc3ccccc3c3nncn23)c1`, the Potency result was “inactive”. For `Cc1ccccc1-c1nc2cc(NC(=O)c3cccc(OCCC(C)C)c3)ccc2o1`, the Potency result is “inactive”. As to `CCN(CC)CCNC(=O)c1c(C)[nH]c(C=C2C(=O)Nc3ccc(F)cc32)c1C`, the Potency entry was “inactive”. `CC(C)(C)OC(=O)N1CCC(c2c(C(=O)N3CCN(c4cccc(Cl)c4)CC3)cnn2-c2cccc(Cl)c2)CC1`: the Potency entry is “inactive”. Regarding `Cc1cccc(NC(=O)CN(c2ccc(C(C)C)cc2)S(=O)(=O)c2c(C)nn(C)c2C)c1C`, the Potency result was “inactive”. Consider `COc1ccc(C2=CC(c3ccccc3Cl)n3nc(-c4ccc(Cl)cc4)nc3N2)cc1` (configuration not stated), for which the Potency entry is “inactive”.

Regarding `O=C(Nc1c(-c2ccc(F)cc2)nc2ccccn12)c1cccc(F)c1`, the Potency entry was “inactive”. In the case of `CCOc1ccc(NC(=O)CCc2c(C)nn(-c3ccc(N4CCCC4)nn3)c2C)cc1`, the Potency entry is “inactive”. The value for `O=C(CN1c2ccccc2S(=O)(=O)c2ccccc21)Nc1cccc(C(F)(F)F)c1` was “inactive”. Consider `CCN(CC)CCCCNc1ncc2c(n1)N(C)C(=O)N(c1c(Cl)c(OC)cc(OC)c1Cl)C2`, for which the Potency result was “inactive”. Regarding `COc1ccc(C2(C#N)CCC(C(=O)O)CC2)cc1OC1CCCC1` (configuration not stated), the Potency entry is “inactive”.

Take `O=C(CCC(=O)N1CC2CCCN2c2ccccc21)NCc1ccccc1Cl` (configuration not stated): the Potency entry is “inactive”.

With `Fc1ccc(-n2ncc3c(Nc4ccc(Oc5ccccc5)cc4)ncnc32)cc1`, the Potency result is “inactive”. With `Cc1ccc(OC(=O)CSc2nnc(-c3cccs3)o2)cc1`, the Potency entry was “inactive”. As for `Cc1nnc(SCC(=O)NCc2ccccc2Cl)c2nn(-c3ccccc3)c(C)c12`, the Potency result was “inactive”. As for `Cc1ccc(NC(=O)CCCn2c(=O)c3cccn3c3ccccc32)cc1Cl`, the Potency entry was “inactive”. The value for `CCOC(=O)c1c(N)n(-c2cccc(C)c2C)c2nc3ccccc3nc12` was “inactive”; that for `Cc1cccc(CCNC(=O)c2ccc3c(c2)nc2n3CCC(C)C2)c1` (configuration not stated) was “inactive”; that for `CC(C)(C)c1[nH]cnc1C=c1[nH]c(=O)c(=Cc2ccccc2)[nH]c1=O` was “inactive”.
